Assay outcomes deposited in PubChem BioAssay by The Scripps Research Institute Molecular Screening Center.
MITF primary: blocks human microphthalmia-associated transcription factor; 650,000 tested, 0.91% active; inhibition, % at 2.6 µM; AID 1259374; AlphaScreen MITF homodimerization, bead proximity signal; in the data active = inhibition above about 50%
GPR151 ag: activators of human GPR151; Q8TDV0; PathHunter beta-arrestin GPR151 cells, luminescence; activation, % at 11.2 µM; 650,000 tested, 1% active; in the data active = activation above about 4.9%
FBW7 act: activators of human E3 ligase FBW7; Q969H0; AlphaScreen FBW7–phospho-cyclin E peptide binding, activator screen; normalized activity (activation), % at 26.1 µM; 650,000 tested, 0.13% active; AID 1259310; in the data active = normalized activity above about 1.9%;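 also: purified mutant Fbw7 with reduced substrate affinity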
TEAD-YAP inh: TEAD-YAP interaction inhibition; 640,000 tested, 1.4% active; inhibition, % at 9.12 µM; HEK-TIYL cells, TEAD-Gal4/YAP UAS-luciferase luminescence; in the data active = inhibition above about 32%
MITF confirm: human MITF inhibition, confirmation. shares compounds with MITF primary. 4,700 tested, 16% active. AlphaScreen MITF homodimerization, biotin/His-MITF beads. inhibition, % at 2.6 µM;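 active = inhibition above a cutoff derived from the DMSO control wells, cut at about 28% in these data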;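 also: inhibitors lower the bead chemiluminescence by keeping MITF from dimerizing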
AlphaScreen intf2: AlphaScreen optical interference, counter-screen; shares compounds with MITF primary; LysRS AlphaScreen counterscreen, signal interference, triplicate; inhibition, % at 2.6 µM; 4,700 tested, 7.6% active; AID 1259376;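 active = inhibition above a cutoff derived from the DMSO control wells, cut at about 30% in these data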
Hits are given with their value; ! = a repeat was not active. Most compounds without a hit are left out; they make up all but 3.5% or so of the library.

O=C(NCc1ccco1)c1ccc2c(c1)N(Cc1ccc(F)cc1)C(=O)CS2=O (stereo unspecified) was read as MITF primary inactive, GPR151 ag inactive, FBW7 act inactive and TEAD-YAP inh inactive.
Screening Cc1ccccc1CN1CCN2C(=O)[C@H]3CCCN3C(=O)[C@H]2C1 returned MITF primary inactive, GPR151 ag inactive, FBW7 act inactive and TEAD-YAP inh inactive.
For COc1cccc(OC)c1C(=O)N1CCN(Cc2ccccc2[N+](=O)[O-])CC1 the results were MITF primary 56, GPR151 ag inactive, FBW7 act inactive, TEAD-YAP inh inactive, MITF confirm inactive and AlphaScreen intf2 inactive.
For Cc1cc(S(=O)(=O)N2CCN(CCC(=O)O)CC2)ccc1Br the results were MITF primary 54, GPR151 ag inactive, FBW7 act inactive, TEAD-YAP inh inactive, MITF confirm inactive and AlphaScreen intf2 inactive.
Screening Cc1ccc2nc(CN(C)Cc3nccs3)nc(N)c2c1 returned MITF primary 65, GPR151 ag inactive, FBW7 act inactive, TEAD-YAP inh inactive, MITF confirm 40 and AlphaScreen intf2 100.
For Cc1cc(C)n2nc(C(=O)Nc3ccc(Br)c(C)c3)nc2n1 the results were MITF primary 50.9, GPR151 ag inactive, FBW7 act inactive, TEAD-YAP inh inactive, MITF confirm inactive and AlphaScreen intf2 inactive.
`CCN(CC)C(=O)CCNS(=O)(=O)c1ccc(OC)c(N(C)S(C)(=O)=O)c1` gave MITF primary inactive, GPR151 ag inactive, FBW7 act inactive and TEAD-YAP inh inactive.
COc1ccc(NC(=O)CCNS(=O)(=O)c2cccc3nonc23)cc1Cl was read as MITF primary 55, GPR151 ag inactive, FBW7 act inactive, TEAD-YAP inh inactive, MITF confirm inactive and AlphaScreen intf2 inactive.
For COC(=O)[C@H]1CCc2ccccc2N1C(=O)c1ccc(F)c(F)c1 the results were MITF primary inactive, GPR151 ag inactive, FBW7 act inactive and TEAD-YAP inh inactive.
Cc1ccc(-c2n[nH]c(CNC(=O)c3ccc(C(F)(F)F)cc3)n2)cc1 was read as MITF primary inactive, GPR151 ag inactive, FBW7 act inactive and TEAD-YAP inh inactive.
CC(NC(=S)NC(=O)C12CC3CC(CC(C3)C1)C2)C12CC3CC(CC(C3)C1)C2 (stereo unspecified) was read as MITF primary inactive, GPR151 ag inactive, FBW7 act inactive and TEAD-YAP inh inactive.
For CCOc1cc(-c2ccc(I)o2)cc(=O)c2c(C)oc(C)c12 the results were MITF primary 58, GPR151 ag inactive, FBW7 act inactive, TEAD-YAP inh inactive, MITF confirm 37 and AlphaScreen intf2 inactive.
Cc1nc(C(=O)N2CCCC(CNS(=O)(=O)c3cccs3)C2)cs1 (stereo unspecified) was read as MITF primary inactive, GPR151 ag inactive, FBW7 act inactive and TEAD-YAP inh inactive.
Screening O=P(O)(O)O[C@@H]1[C@H](O)[C@H](O)[C@@H](OP(=O)(O)O)[C@H](OP(=O)(O)O)[C@H]1O returned MITF primary 54!, GPR151 ag inactive, MITF confirm inactive and AlphaScreen intf2 inactive.
`CCCCSc1nnc2c(n1)OC(c1ccccc1OC)Nc1ccccc1-2` (stereo unspecified) gave MITF primary inactive, GPR151 ag inactive, FBW7 act inactive and TEAD-YAP inh inactive.
Screening Cc1ccccc1CN1CCN(Cc2ccco2)CC1 returned MITF primary 71.9, GPR151 ag inactive, FBW7 act inactive, TEAD-YAP inh inactive, MITF confirm inactive and AlphaScreen intf2 inactive.
For CCOC(=O)C1=C(C)N=c2s/c(=C\c3ccc(-c4ccc(OC)cc4[N+](=O)[O-])o3)c(=O)n2C1c1ccc(OC)c(OC)c1 (stereo unspecified) the results were MITF primary inactive, GPR151 ag inactive, FBW7 act inactive and TEAD-YAP inh inactive.
Screening COc1ccc(/C=C(\NC(=O)c2ccccc2)C(=O)Nc2cccc(C)c2)cc1OC returned MITF primary inactive, GPR151 ag inactive, FBW7 act inactive and TEAD-YAP inh inactive.
Screening O=C(NCc1ccccc1)c1ccc2cnc(Nc3ccc(-n4cnc(N5CCOCC5)n4)cc3)nc2c1 returned MITF primary inactive, GPR151 ag inactive, FBW7 act inactive and TEAD-YAP inh inactive.
`CC(C)(C)CN1CCc2nnc(CNC(=O)c3cccc(F)c3)n2CC1` gave MITF primary inactive, GPR151 ag inactive, FBW7 act inactive and TEAD-YAP inh inactive.
For CCCc1nnc(NC(=O)CN2C(=O)C3C4C=CC(C4)C3C2=O)s1 (stereo unspecified) the results were MITF primary 58, GPR151 ag inactive, FBW7 act inactive, TEAD-YAP inh inactive, MITF confirm inactive and AlphaScreen intf2 inactive.
Screening CC(C)CCNCC(=O)Nc1ccccc1N1CCCCC1 returned MITF primary 58, GPR151 ag inactive, FBW7 act inactive, TEAD-YAP inh inactive, MITF confirm inactive and AlphaScreen intf2 inactive.
